Compounds with a hit are over-represented: about 0.52% of the library has one in this group of screens.
Sa helicase inh: S. aureus DNA helicase inhibition. purified S. aureus helicase, fluorescence unwinding assay. inhibition, % (test concentration not listed). actives 0.05% (n = 120,000); in the data active means inhibition above about 25%, passing the limit was not always enough;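 further: 0% = mean of negative control wells and 100% = mean of positive control wells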
Sa growth 42C: S. aureus growth inhibition | S. aureus RN4220 growth, OD600, 20 h, 42 °C; stronger effect = lower value | relative growth, % (test concentration not listed) | actives 0.53% (n = 170,000) | AID 720641;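 active means relative growth at most 50% at the other temperature and 20+ points below 30 °C, or under 10% at both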
An asterisk follows results filed as active; . = not tested or not shown.

SMILES | Sa helicase inh | Sa growth 42C
Cc1nc(Nc2ccccc2)nc2c1ncn2-c1ccccc1 | 11.0 | 95.1
Brc1ccccc1-c1nc2ccccc2c2nc3ccccc3n12 | 9.0 | 111.1
Cn1ccnc1SC(=O)N1c2ccccc2Sc2ccccc21 | 2.0 | 117.5
Cc1c(C(=O)N2CCCCC2C)sc2nc(-c3ccccc3)cn12 (configuration not stated) | -15.0 | .
CCN1CCOC(=O)C1CC(=O)Nc1ccccc1C(F)(F)F (configuration not stated) | . | 30.2*
CCOC(=O)N1CCN(CCC(=O)c2ccc(OC)cc2)CC1 | 13.0 | 89.2
CCC(=O)/C=C1/Sc2ccc(C)cc2N1CC | 1.0 | 127.4
CCOC(=O)c1nnc(-c2ccc3c(c2)OCO3)o1 | -30.0 | 85.4
Cc1ccc2c(Cl)cc(Cl)c(OCC(=O)NCc3ccco3)c2n1 | -2.0 | -1.6*
Cc1ccc(S(=O)(=O)NCC(=O)NC2CCCC2)cc1 | 4.0 | 115.1
Cc1ccc(NC(=O)CSc2nnc(NC(=O)c3cccs3)s2)cc1 | 2.0 | .
CCN1/C(=C/c2scc[n+]2C)C=C(C)c2cc(OC)c3ccccc3c21 | -40.0 | -1.3*
COc1ccc(S(=O)(=O)N2Cc3ccccc3CC2C(=O)N2CCCCCC2)cc1OC (configuration not stated) | -5.0 | 90.2
O=C(O)/C=C/C(=O)c1ccccc1 | 5.0 | 124.2
CCOC(=O)c1noc2ncn(Cc3cccc(C#N)c3)c(=O)c12 | . | 111.3
Cc1cnc(C(=O)OC(C)C(=O)N(C)c2ccccc2)cn1 (configuration not stated) | 3.0 | 80.9
Cc1cc(C)cc(OC(=O)c2cc(-c3ccc4c(c3)OCCO4)on2)c1 | . | 1.7*
CCOC(=O)c1c(-c2ccc(C)o2)csc1NC(=S)NC(=O)N(C)C | 10.0 | -0.6*
CCOC(=O)c1c(NC(=O)CSc2nnc(N)s2)sc2c1CCCC2 | -2.0 | 89.8
O=C1C2C=CC=CC2=NC(=S)[N+]1=Nc1c(O)[nH]c2ccccc12 (configuration not stated) | 11.0 | 1.4*
CC(C)(O/N=C(\C(=O)N[C@@H]1C(=O)N2C(C(=O)[O-])=C(C[n+]3ccccc3)CSC12)c1csc(N)n1)C(=O)O (some centres not stated) | . | 69.3
CC1CCN(Cn2nc(-c3ccc4c(c3)OCO4)oc2=S)CC1 | -7.0 | 41.7*
Cc1ccc2onc(CNC(=O)NCc3ccc(Cl)cc3)c2c1 | . | 101.7
C(=Nc1cccnc1)c1c[nH]c2ccccc12 | -12.0 | 8.3*
CC(C)c1ccc(OC(=O)c2cc(-c3ccc4c(c3)OCCO4)on2)cc1 | . | 82.7
SMILES | Sa helicase inh | Sa growth 42C
COc1ccc(S(=O)(=O)NCCc2csc3nc(-c4ccc(OC)c(OC)c4)nn23)cc1C | . | 111.2
CC(OC(=O)c1ccc(OC(F)F)cc1)C(=O)NC1CC1 (configuration not stated) | 15.0 | .
O=C(NCCc1ccccc1)c1ccc(CS(=O)Cc2cccc(Cl)c2)o1 (configuration not stated) | 2.0 | 86.4
CCO/C=N/c1c(C#N)c(CC#N)nn1-c1ccccc1 | 3.0 | 82.6
COc1ccc(-c2cc(C(F)(F)F)nc(SCC(=O)N3CC4(C)CC3CC(C)(C)C4)n2)cc1 (configuration not stated) | 8.0 | 109.1
N#CSc1c(Cl)nc2sccn12 | 0.0 | 1.8*
Cc1c(CN(C)C)c2c(n1Cc1ccccc1)C(=O)c1ccc(Br)cc1-2 | 14.0 | 93.3
COCCn1c(=NC(=O)/C=C/c2cccs2)sc2cc(Br)ccc21 | 20.0 | .
N#C/C(=C\Nc1ccccc1O)c1nc2ccccc2o1 | 5.0 | 59.5
N#CC(C#N)=C(Nc1ccc(Br)cc1)SCc1ccc(F)cc1 | -13.0 | 30.9
CN1CCN(c2c(F)cc3c(=O)c(C(=O)O)cn4c3c2SCC4)CC1 | . | -0.4*
CCOC(=O)C1(CCCCCCOc2ccc(Cl)cc2)CO1 (configuration not stated) | . | 105.7
CCCCN1C(C(=O)c2ccccc2)=C(OC(=O)CC)c2ccccc2S1(=O)=O | . | 8.2*
COc1cccc(C2=CC(c3ccc(OC)c(OC)c3OC)n3ncnc3N2)c1 (configuration not stated) | . | 111.3
N=c1n(CCN2CCCCC2)c2ccccc2n1CC(O)COc1ccc(Cl)cc1Cl (configuration not stated) | . | 0.3*
Cc1nnc(SCC(=O)N(CC(C)C)C2CCS(=O)(=O)C2)s1 (configuration not stated) | 26.0* | 91.3
Cc1cc(C)c2c(N)c(S(=O)Cc3ccc(Cl)cc3)sc2n1 (configuration not stated) | 8.0 | 95.8
C[C@@H](O)[C@H]1C(=O)N2C(C(=O)O)=C(S[C@@H]3CN[C@H](C(=O)N(C)C)C3)[C@H](C)[C@H]12 | . | -0.5*
CCCCC(=O)NC(c1ccco1)c1cc(Cl)c2cccnc2c1O (configuration not stated) | -25.0 | 20.4*
O=C(NNc1ccccc1C(F)(F)F)C1CCCC1 | -5.0 | 85.0
Oc1c(C(c2ccc(F)cc2)N2CCCCC2)ccc2cccnc12 (configuration not stated) | -10.0 | 102.6
Cc1cccc(NC(=O)Cn2c(=O)n(CCCCCC(=O)NCc3ccc4c(c3)OCO4)c(=O)c3sccc32)c1 | . | 109.5
CCCN1C(=O)c2ccccc2NC1c1ccc(OC)c(OC)c1 (configuration not stated) | 11.0 | 109.6
Cc1c2oc3c(C)ccc(C(=O)N[C@@H]4C(=O)N[C@H](C(C)C)C(=O)N5CCC[C@H]5C(=O)N(C)CC(=O)N(C)[C@@H](C(C)C)C(=O)O[C@@H]4C)c3nc-2c(C(=O)N[C@@H]2C(=O)N[C@H](C(C)C)C(=O)N3CCC[C@H]3C(=O)N(C)CC(=O)N(C)[C@@H](C(C)C)C(=O)O[C@@H]2C)c(N)c1=O | . | -0.6*
CC[C@H]1OC(=O)[C@H](C)[C@@H](O[C@H]2C[C@@](C)(OC)[C@@H](O)[C@H](C)O2)[C@H](C)[C@@H](O[C@@H]2O[C@H](C)C[C@H](N(C)C)[C@H]2O)[C@](C)(O)C[C@@H](C)/C(=N/OCOCCOC)[C@H](C)[C@@H](O)[C@]1(C)O | . | -0.5*
SMILES | Sa helicase inh | Sa growth 42C
CCCN1C(C(=O)c2ccccc2)=C(OC(=O)c2ccc(C)cc2)c2ccccc2S1(=O)=O | . | 97.3
COCCNC(=O)CCC(=O)NNc1nc2ccccc2c2nc(-c3ccccc3)nn12 | . | 102.5
COc1cc2nc(N3CCN(c4cc(C)ccc4C)CC3)nc(N)c2cc1OC | -12.0 | -0.7*
O=C1c2cccnc2C(=O)N1Cc1ccc(S(=O)(=O)Nc2cccnc2)cc1 | 15.0 | 95.6
COc1ccc(-c2cc(=O)c3cc(OC(=O)c4ccc(OC)c(OC)c4)ccc3o2)cc1 | -14.0 | 80.6
CCc1nn2c(=O)c(S(=O)(=O)Nc3ccc(Br)cc3F)c(C)nc2s1 | . | 110.6
O=C(NC(c1cccs1)c1ccc2cccnc2c1O)C1CCCCC1 (configuration not stated) | 16.0 | 105.0
CCC[C@@H]1C[C@@H](C(=O)N[C@@H]([C@H]2O[C@H](SC)[C@H](O)[C@@H](O)[C@H]2O)[C@H](C)Cl)N(C)C1 | . | -0.8*
CCc1ccc(Nc2c3c(nc4ccccc24)CCC3)cc1 | 18.0 | 6.7*
COc1ccc2c(COC(=O)c3ccc4c(=O)n5c(nc4c3)CCC5)cc(=O)oc2c1 | 26.0* | 84.3
Nc1cc(CCCC(=O)O)sc1CCCC(=O)O | -9.0 | 78.9
NC(=O)c1c(NC(=O)C2=COCCO2)sc2c1CCCC2 | 22.0 | .
O=C(c1c(Cl)nc2sccn12)N1CCOCC1 | 23.0 | 105.8
COC(=O)c1c(O)c2ccccc2oc1=O | . | 101.6
O=C(CC(=O)c1c(F)cccc1F)c1ccccc1O | . | 122.6
C=CCN(CC=C)C(C)C(=O)Nc1cc2oc3ccccc3c2cc1OC (configuration not stated) | 25.0 | 83.1
O=S(=O)(c1ccccc1)c1nc(-c2cccs2)oc1N1CCCCC1 | . | 105.6
Cc1cc(NS(=O)(=O)c2ccc(NS(=O)(=O)CC34CCC(CC3=O)C4(C)C)cc2)no1 (configuration not stated) | -5.0 | 48.6*
O=C(O)c1ccc(O)c(SCN2CCCCC2)c1 | -3.0 | 4.1*
COc1ccc(SCC(=O)O)cc1 | -1.0 | 118.2
C/C(=N\NC(=O)c1cc(Br)ccc1O)c1ccccn1 | 4.0 | 3.1*
